Experimental findings from PubChem BioAssay AID449762 (Southern Research Specialized Biocontainment Screening …, 2010) are described below.

Structures are written as SMILES. Among all 330,000 compounds or so, about 1,900 (0.58%) were called active. Inconclusive results (about 4%) are left out. A selection follows. Potency and affinity values are given separately. Unmarked numbers belong to inactive results. Cut-off read from the data, not from the text of the source: inconclusive = inhibition above about 70% without an active follow-up result; inactive = below that.

A short description of the experiment: M. tuberculosis growth inhibition, HTS (AID 449762).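 Note: bacterial growth assessed after seven days of incubation.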 The following applies: M. tuberculosis H37Rv growth inhibition, 7H9 media; at 25 µM; hits give high values.
On to `O=C(CN1C(=O)COc2ccccc21)c1cccc(Cl)c1`, for which the inhibition was 1.54%.

Regarding `CCCCN=C1CC(C)(C)CC(=O)/C1=C(/O)CCC`, the inhibition is -2.63%.

Consider `CCCN=C1CC(C)(C)CC(=O)/C1=C(/O)CCC`, for which the inhibition was -3.03%.

Take `CC(=O)Nc1ccc(C(=O)NNC(=O)C2CC2)cc1`: the inhibition was -9.13%.

As to `O=[N+]([O-])c1cccc2c([N+](=O)[O-])cccc12`, the inhibition was 9.13%.

Regarding `Cc1ccccc1[N+](=O)[O-]`, the inhibition is -10.8%.

On to `COc1cccc(CN(C)CC(=O)NCc2ccc(C)cc2)c1`, for which the inhibition was 7.23%.

In the case of `COC(=O)CN1C(c2ccccc2)=Nc2ccc(Cl)cc2C1c1ccccc1` (stereo unspecified), the inhibition is 55.5%.

Consider `NNC(=O)CN1C(c2ccc(Cl)cc2)=Nc2ccc(Br)cc2C1c1ccccc1` (stereo unspecified), for which the inhibition is 0.4%.

For `CCCCCC(=O)Nc1cccc(C2=NOC3(C2)C[C@@H](C(N)=O)N(C(=O)c2ccc(Cl)cc2)C3)c1` (stereo partly specified), the inhibition is -9.42%.

On to `CCOc1ccc2nc(NC(=O)C3CCCN(S(=O)(=O)c4cccs4)C3)sc2c1` (stereo unspecified), for which the inhibition is 58.9%.

Regarding `COc1ccc2nc(NC(=O)C3CCN(S(=O)(=O)c4cccs4)CC3)sc2c1`, the inhibition was -5.35%.

`O=C(NCC1CCCN1S(=O)(=O)c1cccs1)C(=O)Nc1cccc(F)c1` (stereo unspecified): the inhibition was -3.47%.

As for `CC(C)Cc1nc(SCC(=O)N2CCCC2)c2c(=O)n(C)c(=O)n(C)c2n1`, the inhibition was 5.69%.

Turning to `O=S(=O)(NCc1cc(-c2ccc(Cl)cc2)no1)c1ccc(Cl)cc1`, the inhibition is -3.48%.

For the molecule `CC(=O)NCc1cc(-c2ccc(Cl)cc2)no1`, the inhibition is -6.41%.

For the molecule `COc1ccc(C2CC(C)=NN2C=O)cc1OC` (stereo unspecified), the inhibition is -23.4%.

On to `C=CCC1(CC=C)CCCN1C(=O)c1cc(COc2ccc(F)c(F)c2)on1`, for which the inhibition is 11.7%.

On to `O=C(c1cc(COc2ccc(-n3cncn3)cc2)on1)N1CCCC1`, for which the inhibition is 2.05%.

As for `COc1ccccc1C1=NOC(C)(c2nnc(Cc3ccccc3)o2)C1` (stereo unspecified), the inhibition was -2.16%.

`Cc1ccc2oc(=O)c3cnn(CC(=O)N(CCN(C)C)Cc4ccco4)c3c2c1`: the inhibition is -9.56%.

Turning to `Cn1c(SCC(=O)NCC2CCCO2)ncc(C(=O)Nc2ccc(F)cc2)c1=O` (stereo unspecified), the inhibition is 67.5%.

Turning to `Cn1c(SCC(=O)NCC2CCCO2)ncc(C(=O)Nc2ccccc2)c1=O` (stereo unspecified), the inhibition was 54.1%.

In the case of `COC(=O)c1ccc2c(=O)[nH]c(CSc3nc(-c4ccc(F)cc4)cs3)nc2c1`, the inhibition is -1.24%.

Turning to `COC(=O)c1ccc2c(=O)[nH]c(CCl)nc2c1`, the inhibition was 37.7%.

For `COc1cc(OC)c(-c2nc3c[n+](CC(=O)c4ccccc4)ccc3n2C)cc1OC`, the inhibition was -1.07%.

With `COc1cc(-c2nc3c[n+](CC(=O)c4ccccc4)ccc3n2C)cc(OC)c1OC`, the inhibition was 3.76%.

Take `Cc1ccc(-c2nc3ncccn3c2Nc2ccc3c(c2)OCO3)o1`: the inhibition was 3.61%.

As for `Cc1ccc(-c2nc3ncccn3c2Nc2ccc3c(c2)OCCO3)o1`, the inhibition was 3.72%.

Take `CCOc1ccc(NS(=O)(=O)c2cc(C(=O)N3CCCC3)ccc2Cl)cc1`: the inhibition was 5.65%.

For the molecule `Cc1ccc(NC(=O)c2ccc(OCC3CCCO3)cc2)nc1` (stereo unspecified), the inhibition was 16.9%.

Turning to `Oc1ccc(C[C@@H]2CNCCN2CC2CCCCC2)cc1`, the inhibition is -3.4%.

Regarding `Oc1ccc(C[C@H]2CNCCN2CC2CCCCC2)cc1`, the inhibition is 7.27%.

On to `CCOC(=O)c1cc(-c2ccc3c(c2)OCCO3)n[nH]1`, for which the inhibition is -1.75%.

For `OCCN(CCCn1c(-c2ccncc2)nc2ccccc21)c1nc(CN2CCCCC2)cs1`, the inhibition was -3.74%.

With `O=C(NNc1cc(N2CCOCC2)nc(N2CCOCC2)n1)c1ccc(Cl)c(Cl)c1`, the inhibition is -10.6%.

With `CC(C)(C)c1ccc(C(=O)NNc2cc(N3CCOCC3)nc(N3CCOCC3)n2)cc1`, the inhibition is 1.03%.

Consider `O=C(CSc1nc2cc(Cl)ccc2o1)N1CCOCC1`, for which the inhibition is 0.49%.

Regarding `CCN1CCN(Cc2ccc(NC(=O)c3cc(NC(=O)c4ccc5n[nH]nc5c4)cc(OC)c3)cc2C(F)(F)F)CC1`, the inhibition is 12.9%.

In the case of `CCN1CCN(Cc2ccc(NC(=O)c3cc(NC(=O)c4ccno4)cc(OC)c3)cc2C(F)(F)F)CC1`, the inhibition was 66.3%.

As for `CC(=O)NCCC(=O)Nc1cccc(S(=O)(=O)N(C)c2ccccc2)c1`, the inhibition was -0.05%.

Turning to `Cc1ccccc1OCC(=O)N/N=C/c1ccccn1`, the inhibition is -4.77%.

Take `O=C(NC1(C(F)(F)F)NC(=O)N(C2CCCCC2)C1=O)C1CC1` (stereo unspecified): the inhibition was -5.69%.

Take `CCOC(=O)c1c(C)[nH]c(N=Nc2cccc(C)c2)c1C`: the inhibition is 15.8%.

As to `CCOC(=O)c1c(C)[nH]c(N=Nc2cc(C(=O)O)cc(C(=O)O)c2)c1C`, the inhibition is -2.43%.

Take `COc1ccc(N2C(=O)/C(=C/c3cc(C)n(-c4ccc(C)cn4)c3C)C(=O)NC2=S)c(OC)c1`: the inhibition is 3.48%.

With `COc1cc(/C=N/OCC(=O)Nc2cc(C)on2)ccc1OCc1ccccc1`, the inhibition was -2.24%.

Consider `COc1ccc(/C=N/OCC(=O)Nc2cc(C)on2)cc1OC`, for which the inhibition was -6.14%.

In the case of `Cc1cc(NC(=O)C(Cl)(Cl)Cl)no1`, the inhibition is -0.63%.

With `CSCC(=O)Nc1cc(C)on1`, the inhibition was 7.76%.

On to `CCCn1c(SCC(=O)Nc2ccccc2N2CCOCC2)nc2c1c(=O)n(C)c(=O)n2C`, for which the inhibition was -9.47%.

Take `CN(CCOc1ccc(Cl)cc1)C(=O)C1CCN(C(=O)c2ccc(F)cc2)CC1`: the inhibition is -0.37%.

Regarding `CCC(NC(=O)c1cc(COc2cncc(Cl)c2)on1)c1ccc(C)cc1` (stereo unspecified), the inhibition is 27.5%.

With `CCC(NC(=O)c1cc(COc2cncc(Cl)c2)on1)c1ccncc1` (stereo unspecified), the inhibition was 4.32%.

As for `COc1cccc(NC(=O)CN(C)C(=O)c2ccccc2Sc2ccccc2C#N)c1`, the inhibition is -24%.

`CCOC(=O)c1cc(NC(=O)c2ccccc2)c(=O)n2c1oc1ccccc12`: the inhibition is -3%.

Take `Oc1c(C(c2ccccn2)N2CCCCC2)cc(Cl)c2cccnc12` (stereo unspecified): the inhibition was 3%.

Take `Oc1c(C(c2cccs2)N2CCN(c3ccccc3)CC2)ccc2cccnc12` (stereo unspecified): the inhibition was 30.5%.

As for `COC(=O)Cc1ccc(NC(=S)N2CCC(Cc3ccccc3)CC2)cc1`, the inhibition is 6.07%.

Turning to `O=C(C1=C[C@H](c2coc3ccccc3c2=O)C[C@H](OCCCCO)O1)N1CCN(Cc2ccccc2)CC1`, the inhibition was 39.2%.

Take `CC(CC(=O)Nc1cc([N+](=O)[O-])ccc1Cl)c1ccccc1` (stereo unspecified): the inhibition was 3.48%.

As to `CC(CC(=O)Nc1ccc(F)c([N+](=O)[O-])c1)c1ccccc1` (stereo unspecified), the inhibition was -6.24%.

Turning to `CSCC[C@H](NC(=O)C1CCN(S(=O)(=O)c2ccc(C)cc2)CC1)C(=O)NCC1CCCO1` (stereo partly specified), the inhibition was -8.31%.

On to `Cc1occc1-c1nnc(SCc2nnc(-c3ccc(Cl)cc3)o2)n1C`, for which the inhibition was -6.71%.

In the case of `C[C@@H]1C[C@H]2[C@@H]3CCC4=CC(=O)C=C[C@]4(C)[C@@]3(F)[C@@H](O)C[C@]2(C)[C@H]1C(=O)CO`, the inhibition is 18.9%.

In the case of `Cc1cccc(C)c1NC(=O)Cn1nnc(-c2ccc(CN3CCC(C)CC3)cc2)n1`, the inhibition is 5.96%.

With `COC(=O)N/N=C\c1ccccc1OC/C=C/c1ccccc1`, the inhibition was 7.83%.

Turning to `CCOc1ccc(-c2cc(C)[n+](CCN3CCOCC3)c(-c3ccc(OCC)cc3)c2)cc1`, the inhibition is 12.3%.

In the case of `CCOc1ccc(-c2cc(C)[n+](CCO)c(-c3ccc(OCC)cc3)c2)cc1`, the inhibition is 4.23%.

In the case of `COC(=O)/C(=C/Nc1ccccc1)[N+](=O)[O-]`, the inhibition was -4.18%.

Consider `Cc1ccc(NC(=O)CS(=O)CC(=O)N(CC(=O)NC2CCCC2)c2ccc3c(c2)OCCO3)cc1` (stereo unspecified), for which the inhibition is -4.13%.

Consider `CCn1c2ccccc2c2cc(CN3CCN(S(=O)(=O)CC)CC3)ccc21`, for which the inhibition is 10.3%.

Turning to `COc1cccc(CNCc2ccc(OC)cc2OC)c1`, the inhibition is 1.71%.

For the molecule `COc1ccc(CNCc2ccc3ccccc3c2)c(OC)c1`, the inhibition is 12.2%.

For `CCn1c2ccccc2c2cc(CN3CCN(S(C)(=O)=O)CC3)ccc21`, the inhibition was 7.91%.

As to `CCn1cc(C(=O)N2CCCC(CO)(Cc3ccccc3C)C2)cn1` (stereo unspecified), the inhibition was 0.25%.

In the case of `COc1cc2oc(=O)ccc2cc1[C@H](O)[C@@H](O)C(C)(C)O`, the inhibition is -11.1%.

Turning to `COc1ccc(-c2c[n+](CC(=O)c3ccccc3)c3n2CCCCC3)cc1`, the inhibition is 1.09%.

For `COc1ccc(-c2c[n+]3c(n2-c2ccccc2)CCCCC3)cc1`, the inhibition was -4.08%.

Turning to `CSc1nn(-c2ccc(C(=O)OC(C(=O)NC(N)=O)C(C)C)cc2)c(=S)s1` (stereo unspecified), the inhibition is 50.6%.

Consider `CC(C)NC(=O)NC(=O)COC(=O)c1ccc(OC(F)(F)F)cc1`, for which the inhibition was 14.2%.

Consider `O=C(CN1CCN(S(=O)(=O)c2cccc(F)c2)CC1)NCC1(N2CCOCC2)CCCCC1`, for which the inhibition was 6.01%.

Regarding `CC(C)(C)C(=O)Nc1cc(C(F)(F)F)ccc1-n1ccnc1`, the inhibition is -0.21%.

Take `Fc1ccc(-n2c(Cn3nnc4ccccc43)n[nH]c2=S)cc1`: the inhibition was -5.75%.

`COc1ccccc1NC(=O)CSc1nnnn1C`: the inhibition is -4.82%.

Consider `COc1ccccc1NC(=O)c1ccc(NC(=O)CSc2nncn2C)cc1`, for which the inhibition was 7.82%.

For the molecule `COc1ccccc1NS(=O)(=O)c1ccc2ccccc2c1`, the inhibition was 7.83%.

Turning to `CC1CCc2sc(C(=O)NCc3ccccn3)cc2C1` (stereo unspecified), the inhibition was 4.08%.

For the molecule `O=C(Nc1cccc2ccccc12)c1ccc([N+](=O)[O-])cc1`, the inhibition is 5.16%.

Consider `CCOC(=O)C1CCCCN1S(=O)(=O)c1cc2c(cc1C)NC(=O)CO2` (stereo unspecified), for which the inhibition was -3.9%.

In the case of `CCN(C(=O)Cn1ccc(C(F)(F)F)n1)c1c(N)n(Cc2ccccc2)c(=O)[nH]c1=O`, the inhibition is -10%.
